Compounds with a hit are over-represented: about 3.1% of the library has one in this group of screens.
SIRT5 block: blocks human SIRT5 desuccinylation of peptide. Q9NXA8. Purified SirT5, succinyl-peptide AMC, trypsin-coupled fluorescence. inhibition, % at 15 µM. actives 1.1% (n = 330,000). AID 652115; in the data active = inhibition above about 15%
Target sequence (Q9NXA8 whole entry, looked up): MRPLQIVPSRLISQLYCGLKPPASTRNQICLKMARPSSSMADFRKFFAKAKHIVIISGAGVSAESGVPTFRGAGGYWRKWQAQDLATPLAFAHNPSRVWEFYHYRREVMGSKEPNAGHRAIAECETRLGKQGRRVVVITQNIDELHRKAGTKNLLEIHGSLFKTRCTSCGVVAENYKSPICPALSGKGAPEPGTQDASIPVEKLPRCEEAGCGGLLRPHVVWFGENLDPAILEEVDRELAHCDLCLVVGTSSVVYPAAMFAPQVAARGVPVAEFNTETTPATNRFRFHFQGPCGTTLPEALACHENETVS
FGF22 binding-1: FGF22 (human) thermal shift binding; AID 651658; recombinant FGF22 thermal shift, SYPRO orange fluorescence; percent of sucrose octasulfate shift, DMSO zero; Q9HCT0; activity (Tm shift, normalised), % at 9.99 µM; actives 1.5% (n = 340,000);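 active = mean Tm shift, scaled 0 neutral to 100 positive control, at about 1.3% or above, every replicate too, limit read from the data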
ERAP1 inh: inhibitors of human ERAP1 aminopeptidase; inhibition, % at 10.7 µM; AID 652197; actives 0.15% (n = 340,000); recombinant ERAP1, Leu-AMC fluorescence, 60 min; Q9NZ08;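 active = mean replicate inhibition of at least 30%, or all replicates individually reaching that 30% level; inactive = mean below 30% and not every replicate reaching it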
CASP6 VEID inh: blocks human caspase-6 cleavage activity; P55212; purified caspase-6, Z-VEID-R110 cleavage fluorescence; inhibition, % at 12.5 µM; actives 0.53% (n = 350,000);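 active = mean inhibition across replicates at least about 35%, with every replicate also reaching that limit, limit read from the data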
FGF22 binding-2: FGF22 (human) binding in thermal shift; shares compounds with FGF22 binding-1; recombinant FGF22 thermal shift, SYPRO orange fluorescence; thermal shift activity, °C (ΔTm) at 38 µM; actives 2% (n = 1,000); AID 720646;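 active = fitted rise in melting shift crosses a set limit at or below the top valid dose tested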
SYPRO no-protein: compound-only SYPRO artifact for FGF22 binders. actives 2% (n = 1,000). shares compounds with FGF22 binding-1. compound-only SYPRO orange thermal shift counter-screen, no protein. AC50, µM (series often up to 38 µM);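 active = rising signal whose fitted curve reaches the 0.54 level within the top valid dose, showing a melting point, actives reach about 13 µM in these data; inactive = the rest, including activity in the opposite direction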; also: value is where the raw curve crosses a fixed level and not half-maximal
A number is an active result.

`CN1CCN(C(=O)C[C@H]2C=C[C@H](NC(=O)c3ccc4c(c3)OCO4)[C@H](CO)O2)CC1` gave SIRT5 block inactive, FGF22 binding-1 1.5, ERAP1 inh inactive, CASP6 VEID inh inactive, FGF22 binding-2 inactive and SYPRO no-protein inactive.
O=c1oc(-c2ccc(O)c(O)c2)cc2cccc(O)c12 was read as SIRT5 block inactive, FGF22 binding-1 inactive, ERAP1 inh inactive and CASP6 VEID inh inactive.
For Cc1ccc(CNC(=O)COC(=O)c2cc(=O)[nH]c3ccccc23)cc1 the results were SIRT5 block inactive, FGF22 binding-1 inactive, ERAP1 inh inactive and CASP6 VEID inh inactive.
COc1ccc(C2=NN(c3ccccc3)C(c3cn(CCC(=O)O)nc3-c3ccccc3)C2)cc1 (stereo not given) was read as SIRT5 block inactive, FGF22 binding-1 2.3, ERAP1 inh inactive, CASP6 VEID inh inactive, FGF22 binding-2 inactive and SYPRO no-protein inactive.
O=C(Nc1cccc(F)c1)N1C[C@@H]2[C@H](c3ccccc31)[C@H](CO)N2C(=O)c1cccnc1 was read as SIRT5 block inactive, FGF22 binding-1 1.4, ERAP1 inh inactive, CASP6 VEID inh inactive, FGF22 binding-2 inactive and SYPRO no-protein inactive.
Screening O=C(N[C@H]1CC[C@H](CCn2cc(C3(O)CCCC3)nn2)O[C@@H]1CO)C1CCCCC1 returned SIRT5 block inactive, FGF22 binding-1 1.8, ERAP1 inh inactive, CASP6 VEID inh inactive, FGF22 binding-2 inactive and SYPRO no-protein inactive.
For O=C(Nc1nc(=O)n(C(=O)C2CC2)s1)c1ccccc1 the results were SIRT5 block inactive, FGF22 binding-1 2.2, ERAP1 inh inactive, CASP6 VEID inh inactive, FGF22 binding-2 inactive and SYPRO no-protein inactive.
`O=C(COc1ccc(F)cc1Cl)NC1CCCCCC1` gave SIRT5 block inactive, FGF22 binding-1 inactive, ERAP1 inh inactive and CASP6 VEID inh inactive.
O=C(CC1CC1)N1CC2(C1)[C@@H](c1ccccc1)[C@@H](CO)N2S(=O)(=O)Cc1ccccc1 was read as SIRT5 block inactive, FGF22 binding-1 1.3, ERAP1 inh inactive, CASP6 VEID inh inactive, FGF22 binding-2 inactive and SYPRO no-protein inactive.
CN(C)C(=O)C[C@H]1C[C@H]2c3cc(NC(=O)C4CCC4)ccc3O[C@H]2[C@@H](CO)O1 was read as SIRT5 block inactive, FGF22 binding-1 inactive, ERAP1 inh inactive and CASP6 VEID inh inactive.
Screening Cc1ccc(-c2cnc3c(c2)C(=O)N([C@H](C)CO)C[C@@H](C)[C@H](CN(C)C)O3)cc1 returned SIRT5 block inactive, FGF22 binding-1 inactive, ERAP1 inh inactive and CASP6 VEID inh inactive.
For Cc1ccc2c(c1)c(CC(=O)Nc1ccc(C)c(F)c1)c(C(=O)O)n2C the results were SIRT5 block inactive, FGF22 binding-1 1.6, ERAP1 inh inactive, CASP6 VEID inh inactive, FGF22 binding-2 inactive and SYPRO no-protein inactive.
Screening O=c1oc(-c2ccc(O)c(O)c2)cc2cc(O)cc(O)c12 returned FGF22 binding-1 1.5, ERAP1 inh inactive, CASP6 VEID inh inactive, FGF22 binding-2 inactive and SYPRO no-protein inactive.
`COc1ccc(OC)c(CN2CCN(Cc3cc(=O)oc4cc(O)ccc34)CC2)c1` gave SIRT5 block inactive, FGF22 binding-1 inactive, ERAP1 inh inactive and CASP6 VEID inh inactive.
CC(C)CC#Cc1cnc2c(c1)C(=O)N([C@@H](C)CO)C[C@@H](C)[C@H](CN(C)C(=O)CN1CCOCC1)O2 was read as SIRT5 block inactive, FGF22 binding-1 inactive, ERAP1 inh inactive and CASP6 VEID inh inactive.
CCOC(=O)c1ccc2nc(Nc3nc4ccc(F)cc4s3)sc2c1 was read as SIRT5 block inactive, FGF22 binding-1 inactive, ERAP1 inh inactive and CASP6 VEID inh inactive.
For CC(=O)c1c(C)oc2c1cc(NS(=O)(=O)c1ccc(C(=O)O)cc1)c1ccccc12 the results were SIRT5 block inactive, ERAP1 inh inactive and CASP6 VEID inh inactive.
COc1cccc(NC(=O)N(C)C[C@@H]2Oc3cc(-c4ccccc4F)ccc3S(=O)(=O)N([C@H](C)CO)C[C@@H]2C)c1 was read as SIRT5 block 17, FGF22 binding-1 4.0, ERAP1 inh inactive, CASP6 VEID inh inactive, FGF22 binding-2 inactive and SYPRO no-protein inactive.

High-throughput results (PubChem BioAssay)
